# Assay results: PubChem BioAssay (NCATS)
# Records with an inconclusive call do not appear. Calls of active or inactive are those of the source. Calls come from the whole dose curve; as a rule, active = well fitted inhibition curve with a large enough effect; inconclusive = small, poorly fitted or top-dose-only effect; inactive = flat fitted curve, though single readings scatter.
# Tested on: Zika virus NS2B-NS3 protease
# Assay: Primary screen GU AMC qHTS for Zika virus inhibitors (AID 1347154);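 note: 0% = no-inhibitor control and -100% = no-enzyme control; nearly all actives have a fitted effect of over 70% in size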
# Settings: Zika NS2B-NS3 unlinked protease, AMC fluorogenic substrate; series mostly up to 54.1 µM; activity change, negative = inhibition: at the top concentration
# Method in brief: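 Unlinked Zika NS2B hydrophilic domain–NS3 protease complex at 25 nM in 10 mM Tris-HCl pH 8.0, 0.01% Tween 20, with an AMC peptide substrate. Fluorescence change (340/450 nm) over 15 min at room temperature, normalized to controls, fitted to 4-parameter Hill.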
SMILES,"activity change, negative = inhibition",Potency
O=C(O)[C@H](O)c1ccccc1,-19.8% (inactive),–
COc1ccc2cc1Oc1cc3c(cc1OC)CC[N+](C)(C)[C@H]3Cc1ccc(cc1)Oc1c(OC)c(OC)cc3c1[C@@H](C2)[N+](C)(C)CC3,-6.85% (inactive),–
Cc1ncc(COP(=O)(O)O)c(C=O)c1O,-22.9% (inactive),–
Nc1ccc(S(=O)(=O)Nc2nccs2)cc1,-5.44% (inactive),–
CN(C)CCCO[C@@H]1[C@H]2OC(C)(C)O[C@H]2O[C@@H]1C(O)CO (some centres undefined),-8.19% (inactive),–
NC(=O)NNc1ccccc1,0.111% (inactive),–
O=Cc1ccccc1C=O,-2.77% (inactive),–
CCN(CC)CCSC(=O)C(c1ccccc1)c1ccccc1,2.7% (inactive),–
Cc1cc2c(cc1S(N)(=O)=O)S(=O)(=O)CCC2,-2.58% (inactive),–
O=C(O)c1ccccn1,0.203% (inactive),–
CCC(=O)c1ccc(O)cc1,-6.24% (inactive),–
O=c1cc(CO)occ1O,1.3% (inactive),–
N[C@H]1C(O)O[C@H](CO)[C@@H](O)[C@@H]1O (some centres undefined),-3.93% (inactive),–
NCCNCCNCCN,-1.9% (inactive),–
Nc1ccc(S(=O)(=O)Nc2ccccc2)cc1,1.85% (inactive),–
C=CCn1c(=O)n([C@@H]2O[C@H](CO)[C@@H](O)[C@H]2O)c2nc(N)[nH]c(=O)c21,–,inactive
CC[C@@]1(c2ccccc2)NC(=O)N(C)C1=O,1.35% (inactive),–
Cc1cc(O)cc2c1O[C@](C)(CCC[C@H](C)CCC[C@H](C)CCCC(C)C)CC2,8.77% (inactive),–
CC(COc1ccccc1)NC(C)C(O)c1ccc(O)cc1 (centres undefined),1.87% (inactive),–
COc1cc(C(=O)N2CCOCC2)cc(OC)c1OC,2% (inactive),–

SMILES,"activity change, negative = inhibition",Potency
CC(=O)Oc1ccc(C2(c3ccc(OC(C)=O)cc3)C(=O)Nc3ccccc32)cc1,0.223% (inactive),–
O=c1cc[nH]c(=O)[nH]1,1.6% (inactive),–
C[C@@H](O)[C@H](N)C(=O)O,-7.98% [at 25.8 µM] (inactive),–
NC(CSCC(=O)O)C(=O)O (centres undefined),1.85% (inactive),–
CC(=O)NC(Cc1ccccc1)C(=O)O (centres undefined),-0.83% (inactive),–
O=C(Oc1ccccc1C(=O)O)c1ccccc1O,-14.4% (inactive),–
CN1CCCCC1CCN1c2ccccc2Sc2ccc(S(C)=O)cc21 (centres undefined),2.46% (inactive),–
NC1CCN(c2cccc(Cl)n2)CC1,–,inactive
CCN(CC)CCNC(C(=O)OCCC(C)C)c1ccccc1 (centres undefined),6.6% (inactive),–
O=S(=O)(O)NC1CCCCC1,2.13% (inactive),–
O=C(O)CC(O)C(=O)O (centres undefined),4.13% (inactive),–
O=C1O[C@H](CO)[C@@H](O)[C@H](O)[C@H]1O,-3.77% (inactive),–
CCn1cc(C(=O)O)c(=O)c2cnc(N3CCNCC3)nc21,1.68% (inactive),–
CC(O)COc1ccccc1 (centres undefined),0.675% (inactive),–
O=C1c2c(O)cccc2Cc2cccc(O)c21,-16.5% (inactive),–
NCC(=O)CCC(=O)O,-3.22% (inactive),–
O=C1OC(OC(=O)c2cccnc2Nc2cccc(C(F)(F)F)c2)c2ccccc21 (centres undefined),1.69% (inactive),–
CCCCC/C(C=O)=C\c1ccccc1,2.73% (inactive),–
Cc1ncc([N+](=O)[O-])n1CC(O)CCl (centres undefined),-4.7% (inactive),–
